Here are results for 54 compounds from article PMC4336329 (PLoS ONE, 2015).

Screen size: about 310,000 compounds; about 14,000 (4.5%) showed an effect of 50% or more. Effects have a minus sign here. For the sample, strong results were picked, then their nearest neighbours and some compounds at random.
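Note: peak tail current of the secondary pulse compared with the same well before compound.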

In the experiment the target is human ether-à-go-go-related gene (hERG) potassium channel (human, UniProt Q12809). In words: primary screen, population patch clamp on CHO cells stably expressing hERG; higher = less effect of the substance.
Chain of human ether-à-go-go-related gene (hERG) potassium channel (Q12809 whole entry, looked up): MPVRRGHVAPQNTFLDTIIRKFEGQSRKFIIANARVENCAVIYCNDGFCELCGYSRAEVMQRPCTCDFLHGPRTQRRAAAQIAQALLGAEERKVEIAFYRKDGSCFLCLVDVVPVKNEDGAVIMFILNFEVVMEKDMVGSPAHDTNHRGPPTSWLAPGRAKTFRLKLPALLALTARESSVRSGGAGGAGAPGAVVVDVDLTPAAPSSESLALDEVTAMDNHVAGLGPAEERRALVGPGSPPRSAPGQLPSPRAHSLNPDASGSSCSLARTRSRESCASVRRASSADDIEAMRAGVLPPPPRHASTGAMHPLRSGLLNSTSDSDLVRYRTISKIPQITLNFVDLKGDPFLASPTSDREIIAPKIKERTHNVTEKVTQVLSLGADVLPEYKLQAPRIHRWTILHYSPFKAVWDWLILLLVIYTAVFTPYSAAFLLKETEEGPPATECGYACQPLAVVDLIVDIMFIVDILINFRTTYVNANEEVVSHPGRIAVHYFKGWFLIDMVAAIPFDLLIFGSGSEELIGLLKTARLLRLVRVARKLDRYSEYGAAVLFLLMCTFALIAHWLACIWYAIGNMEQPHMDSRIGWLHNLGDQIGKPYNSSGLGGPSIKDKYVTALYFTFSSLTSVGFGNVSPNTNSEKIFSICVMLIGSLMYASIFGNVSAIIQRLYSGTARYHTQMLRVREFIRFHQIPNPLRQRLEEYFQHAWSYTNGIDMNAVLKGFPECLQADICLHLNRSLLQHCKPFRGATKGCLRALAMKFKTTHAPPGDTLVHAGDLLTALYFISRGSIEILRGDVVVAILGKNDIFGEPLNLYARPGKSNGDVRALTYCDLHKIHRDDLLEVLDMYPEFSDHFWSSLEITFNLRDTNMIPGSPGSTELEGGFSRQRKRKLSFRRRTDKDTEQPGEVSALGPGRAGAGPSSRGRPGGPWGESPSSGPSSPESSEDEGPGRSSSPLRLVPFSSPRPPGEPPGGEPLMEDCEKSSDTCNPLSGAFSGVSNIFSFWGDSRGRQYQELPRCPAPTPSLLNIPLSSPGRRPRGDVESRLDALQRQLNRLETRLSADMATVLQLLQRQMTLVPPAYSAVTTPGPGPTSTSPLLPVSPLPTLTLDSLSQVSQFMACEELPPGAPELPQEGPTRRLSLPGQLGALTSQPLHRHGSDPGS
As for `Cc1ccc(-n2ncc3c2CC(C)(C)CC3NC(=O)CCc2ccc(=O)[nH]n2)cc1` (stereo not drawn), the “hERG current change (%, negative = inhibition) at 10uM” value is reported as -11.2%.

For the compound `CCOC(=O)Cn1c(=NC(=O)c2cccs2)sc2cc(C(=O)OC)ccc21`, the “hERG current change (%, negative = inhibition) at 10uM” value is 17.4%.

For `Cc1cc(C)c(NC(=O)COC(=O)C2CCCCC2)c(C)c1`, the “hERG current change (%, negative = inhibition) at 10uM” value was 4.87%.

As for `COc1ccc(S(=O)(=O)NCc2ccccn2)cc1NC(=O)c1ccc(C)cc1`, the “hERG current change (%, negative = inhibition) at 10uM” value was determined as -16.5%.

In the case of `O=c1ccc2cc(S(=O)(=O)N3CCOCC3)ccc2o1`, the “hERG current change (%, negative = inhibition) at 10uM” value is given as 4.83%.

Consider `NC(=O)c1ccc(NC(=O)CNCc2ccccc2Cl)cc1`, for which the “hERG current change (%, negative = inhibition) at 10uM” value is on record as 8.82%.

Consider `CCOc1ccc(OCC)c(NC(=O)C2CCN(S(=O)(=O)c3cccnc3)CC2)c1`, for which the “hERG current change (%, negative = inhibition) at 10uM” value is reported as -29.9%.

In the case of `Cc1ccc(C(=O)c2nc(C(=O)NCCO)nc3ccccc23)cc1`, the “hERG current change (%, negative = inhibition) at 10uM” value was 25.8%.

For the compound `COc1ccc(C(=O)N2CCC(C(=O)Nc3ccc(C)cc3)CC2)cc1`, the “hERG current change (%, negative = inhibition) at 10uM” value is recorded as -75.9%.

Turning to `COCCn1c(=N)c(C(=O)NCc2ccco2)cc2c(=O)n3ccccc3nc21`, the “hERG current change (%, negative = inhibition) at 10uM” value was -78.1%.

As for `CCOCCn1c(=O)c2c(nc3n2CCCN3CCc2ccccc2)n(C)c1=O`, the “hERG current change (%, negative = inhibition) at 10uM” value is given as -22.8%.

For `CN(C)CCCN(C(=O)c1ccc(S(=O)(=O)N(C)Cc2ccccc2)cc1)c1nc2c(F)cccc2s1.Cl`, the “hERG current change (%, negative = inhibition) at 10uM” value is given as -38.2%.

For `CCCCCc1cc(=O)oc2c(C(CCN(CC)CC)c3cc(OC)c(OC)c(OC)c3)c(OC)cc(OC)c12` (stereo not drawn), the “hERG current change (%, negative = inhibition) at 10uM” value was -38.2%.

`CC(C)C1Oc2ccccc2N(CC(=O)N(Cc2ccccn2)C2CC2)C1=O` (stereo not drawn): the “hERG current change (%, negative = inhibition) at 10uM” value is given as -13.6%.

For the compound `CC(C)c1cc(N2CCN(C(=O)c3ccco3)CC2)n2c(nc3ccccc32)c1C#N`, the “hERG current change (%, negative = inhibition) at 10uM” value is listed as -34.1%.

`CC(=O)Nc1ccc(S(=O)(=O)N2CCN(c3cc(C)nc4ncnn34)CC2)cc1`: the “hERG current change (%, negative = inhibition) at 10uM” value turned out to be -27.9%.

For the compound `Cc1cccc(OCC(O)Cn2c(=N)n(CCN3CCOCC3)c3ccccc32)c1.Cl` (stereo not drawn), the “hERG current change (%, negative = inhibition) at 10uM” value is recorded as -57.9%.

For `CCOc1[nH]n(-c2ccccc2)c(=O)c1C=NCC(=O)OC`, the “hERG current change (%, negative = inhibition) at 10uM” value was -18.8%.

As to `COc1ccccc1N(CC(=O)N1CCCC1)S(=O)(=O)c1ccc(C)cc1`, the “hERG current change (%, negative = inhibition) at 10uM” value was 5.18%.

Turning to `CC(=O)c1cccc(NC(=O)C2CCN(C(=O)c3ccc([N+](=O)[O-])cc3)CC2)c1`, the “hERG current change (%, negative = inhibition) at 10uM” value was -69.6%.

Regarding `CCN(Cc1ccccc1)C(=O)COC(=O)CNC(=O)c1ccc(C)s1`, the “hERG current change (%, negative = inhibition) at 10uM” value is listed as 1.42%.

With `COc1cc(CNCCNCC(C)O)ccc1OCc1ccc(Cl)nc1` (stereo not drawn), the “hERG current change (%, negative = inhibition) at 10uM” value came to -8.7%.

Regarding `O=[N+]([O-])c1cccc(CN2CCC(Cc3ccccc3)CC2)c1`, the “hERG current change (%, negative = inhibition) at 10uM” value was -31.4%.

`CCN1CCN(c2cc(C)c3cc(NC(=S)N4CCOCC4)ccc3n2)CC1`: the “hERG current change (%, negative = inhibition) at 10uM” value came to -23.4%.

As to `COc1ccc(Br)cc1CN(C)C(=O)Cc1ccc(OC)c(S(=O)(=O)N2CCOCC2)c1`, the “hERG current change (%, negative = inhibition) at 10uM” value was -41%.

Turning to `CCCn1ncc(CN2CCN(Cc3ccsc3)C(CCO)C2)c1C` (stereo not drawn), the “hERG current change (%, negative = inhibition) at 10uM” value is listed as -5.55%.

`COc1cc(NC(=O)C2CCN(c3cnccn3)CC2)cc(OC)c1OC`: the “hERG current change (%, negative = inhibition) at 10uM” value stood at 19.5%.

In the case of `CCN(CC(=O)Nc1ccccc1SC)Cc1nc2ccccc2c(=O)[nH]1`, the “hERG current change (%, negative = inhibition) at 10uM” value is -23.9%.

Take `CC(C)OC(=O)c1cc(NC(=O)C2C3C=CC(O3)C2C(=O)O)cc(C(=O)OC(C)C)c1` (stereo not drawn): the “hERG current change (%, negative = inhibition) at 10uM” value came out at -1.28%.

On to `N#Cc1cc2c(nc1SCC(=O)Nc1sc3c(c1C#N)CCC3)CCCC2`, for which the “hERG current change (%, negative = inhibition) at 10uM” value worked out at 4.92%.

`Cc1cc(N2CCCC2)nc2ccc(NC(=S)NCCCOC(C)C)cc12`: the “hERG current change (%, negative = inhibition) at 10uM” value is recorded as -83.4%.

`O=[N+]([O-])c1cc(S(=O)(=O)Nc2cccc(C(F)(F)F)c2)ccc1-n1nnc2ccccc21`: the “hERG current change (%, negative = inhibition) at 10uM” value is given as 0.81%.

As for `Cc1[nH]c2ccccc2c1C1(O)C(=O)N(C(C)C)c2ccccc21` (stereo not drawn), the “hERG current change (%, negative = inhibition) at 10uM” value was 16.7%.

With `O=C1CN=C(c2ccc(Br)cc2)c2c(sc3c2CCCC3)N1CCN1CCCCC1`, the “hERG current change (%, negative = inhibition) at 10uM” value is -64.4%.

Regarding `Clc1ccc(-n2ncc3c(NCc4cccnc4)ncnc32)cc1Cl`, the “hERG current change (%, negative = inhibition) at 10uM” value is 14.6%.

For the compound `Cc1nc2ncnn2c(N2CCN(S(=O)(=O)c3ccc(Br)cc3)CC2)c1C`, the “hERG current change (%, negative = inhibition) at 10uM” value is -20.7%.

As for `O=C1NCCN(Cc2ccoc2)C1CC(=O)N(Cc1ccccc1)CC1CCC1` (stereo not drawn), the “hERG current change (%, negative = inhibition) at 10uM” value amounted to 8.87%.

For `Cc1cccc(-n2ncc3c(NCCCn4ccnc4)ncnc32)c1`, the “hERG current change (%, negative = inhibition) at 10uM” value amounted to -16.5%.

Take `COC(=O)c1ccc(N2CCN(C)CC2)c(NC(=O)COc2ccc(C)cc2)c1`: the “hERG current change (%, negative = inhibition) at 10uM” value was -20%.

Turning to `CC1CCN(CCOCCOc2ccc(Br)cc2Cl)CC1.O=C(O)C(=O)O`, the “hERG current change (%, negative = inhibition) at 10uM” value is recorded as -75.5%.

Take `CC1(C)CC(=O)c2cc(OCC(=O)NCCCN3CCN(c4ccc(F)cc4)CC3)ccc2O1`: the “hERG current change (%, negative = inhibition) at 10uM” value was -72.9%.

As to `Cc1ccc(-c2nc(N)sc2C)cc1`, the “hERG current change (%, negative = inhibition) at 10uM” value worked out at -16.9%.

In the case of `O=C(CNC(=O)c1ccc(S(=O)(=O)N2CCCC2)cc1)N/N=C/c1c(Cl)cccc1Cl`, the “hERG current change (%, negative = inhibition) at 10uM” value was 6.64%.

Take `Cc1ccccc1NC(=O)CNC(=O)Cc1cccc2ccccc12`: the “hERG current change (%, negative = inhibition) at 10uM” value is 1.16%.

For `O=C(Cc1ccccc1)NCC(=O)N/N=C/c1ccc(C(=O)O)cc1`, the “hERG current change (%, negative = inhibition) at 10uM” value was found to be 12.3%.

As to `CC(C)(C)n1cnc2cc(NCc3cccs3)ccc21`, the “hERG current change (%, negative = inhibition) at 10uM” value is -28.2%.

For the compound `O=C1C2=C(SCCS2)C(=O)N1CCCO`, the “hERG current change (%, negative = inhibition) at 10uM” value was 4.66%.

Consider `CC(CCc1ccccc1)NC(=O)CN1CCc2ccccc2C1` (stereo not drawn), for which the “hERG current change (%, negative = inhibition) at 10uM” value was -22.4%.

As to `Cl.OCCCCNCc1ccc(OCc2ccc(Cl)cc2Cl)cc1`, the “hERG current change (%, negative = inhibition) at 10uM” value is -51.6%.

For the compound `Cc1ccc(S(=O)(=O)N(CCC#N)CCN2CCCC2)cc1`, the “hERG current change (%, negative = inhibition) at 10uM” value amounted to -21.9%.

Take `NC(=S)Nc1cc(Cl)cc(Cl)c1`: the “hERG current change (%, negative = inhibition) at 10uM” value is 17.1%.

Regarding `COc1cccc(O)c1CN1CCCC(C(=O)c2sccc2C)C1` (stereo not drawn), the “hERG current change (%, negative = inhibition) at 10uM” value came to -45.9%.

For `CC(C)(C)c1ccc2c(c1)OC(C(=O)N/N=C/c1ccc([N+](=O)[O-])o1)CO2` (stereo not drawn), the “hERG current change (%, negative = inhibition) at 10uM” value came to -39.2%.

For the compound `O=C(Cn1nnc(-c2ccccc2)n1)N1CCN(S(=O)(=O)c2ccc(Cl)cc2)CC1`, the “hERG current change (%, negative = inhibition) at 10uM” value is reported as 3.96%.
